Laboratory results reported in PubChem BioAssay (NCATS).
Results filed as inconclusive are left out. Activity calls are given as the source filed them. Unless noted, the call rests on the fitted dose curve; in most records, active means well fitted curve in the direction sought with a large enough effect; inconclusive means small, poorly fitted or top-dose-only effect, or another doubt; inactive means no such curve, though single readings can be large; an effect the other way counts as inactive or inconclusive.

What was measured:
[1] = Cell Viability - BJ (AID 421; calls by dose curve;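 further: potency means the concentration at half of the fitted maximal effect; cells exposed to compound for 40 hours at 37 °C before readout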); details: BJ fibroblast viability, qHTS
Procedure, shortened: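 Normal human BJ foreskin fibroblasts, 1500/well in complete medium, treated 40 hr at 37 °C. Cellular ATP by CellTiter-Glo luminescence; normalized to DMSO and 100 uM tamoxifen, AC50 from Hill fit.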

[2] = Cell Viability - Jurkat (AID 426;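 active means dose-dependent loss of cell ATP signal giving a full or clear fitted curve, ranked by lower potency value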;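 further: potency means the concentration at half of the fitted maximal effect; cells exposed to compound for 40 hours at 37 °C before ATP read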); details: qHTS
Procedure, shortened: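 Luminescent ATP read-out (CellTiter-Glo, 20 min at room temperature) after 40 hr compound exposure at 37 °C of Jurkat E6-1 cells, 5000/well. Decreased ATP taken as cytotoxicity; AC50 from standard Hill equation.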

[3] = Cell Viability - HepG2 (AID 433; calls by dose curve;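 further: potency means the concentration at half of the fitted maximal effect; potency for ATP loss meaning cytotoxicity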); details: qHTS
Procedure, shortened: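 Read-out is luciferase-based quantitation of cellular ATP as a measure of viable HepG2 cells after 40 h treatment at 37 °C. Signal decrease is scaled between DMSO-only and 100 uM tamoxifen controls, with AC50 fitted by the Hill equation.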

[4] = Cell Viability - MRC5 (AID 434; calls by dose curve;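 further: potency means the concentration at half of the fitted maximal effect; cells exposed to compound for 40 hours at 37 °C; potency reflects cytotoxicity seen as loss of intracellular ATP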); details: MRC5 lung fibroblast viability, qHTS
Procedure, shortened: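 AC50 values come from Hill-equation fits of intracellular ATP loss, measured by CellTiter-Glo luminescence. Normal lung fibroblasts (MRC5) had 40 hr compound treatment at 37 C, normalized between DMSO and 100 uM tamoxifen.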

[5] = Cell Viability - SK-N-SH (AID 435; calls by dose curve; further: potency means the concentration at half of the fitted maximal effect); details: SK-N-SH neuroblastoma cell viability qHTS
Procedure, shortened: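 Luminescent ATP signal served as the viability read-out after 40 hours of compound treatment of human neuroblastoma SK-N-SH cells. Concentration-response data, scaled between DMSO and 100 uM tamoxifen, gave AC50 values by standard Hill modeling.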

[6] = target: Mitogen-activated protein kinase 10 (Mus musculus) (UniProt Q61831); assay: JNK3 AlphaScreen Assay (AID 530; active means well fitted curve in either direction with a large enough effect, not every such curve was filed as active;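 further: kinase came from lysate of stimulated human HepG2 cells; signal reports phosphorylation of biotinylated GST-cJun 1-79 at Ser73 with 10 µM ATP; on the % scale 0 is the no-effect control and ±100 the full control effect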); details: JNK3 lysate, c-Jun phosphorylation; series mostly up to 57.1 µM
Procedure, shortened: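 Kinase buffer: 20 mM Tris-HCl pH 7.6, 10 mM MgCl2, 1 mM DTT, 0.1 mM Na3VO4, 0.01% Tween-20; ATP 10 uM. Substrate biotin-GST-cJun(1-79), enzyme from activated HepG2 lysates. Detection by Ser73 phospho-antibody AlphaScreen.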

[7] = Cell Viability - N2a (AID 540); details: N2a mouse neuroblastoma cell viability; activity change, negative = cytotoxicity: at 92.2 µM (top of the series);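 further: plate controls were DMSO alone for no effect and tamoxifen control for full effect; nearly all actives have a fitted effect of over 45% in size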
Procedure, shortened: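 N2a mouse neuroblastoma, 1500 cells/well, 5 hr settle; compound 40 hr, 37 °C; CellTiter-Glo 20 min RT; luminescence; Hill-fit AC50.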

[8] = Cell Viability - NIH 3T3 (AID 541); details: NIH 3T3 cell viability, qHTS; activity change, negative = cytotoxicity: at 92.2 µM (top of the series);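 further: plate controls were DMSO alone for no effect and tamoxifen positive control for full effect; nearly all actives have a fitted effect of over 25% in size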
Procedure, shortened: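 qHTS format; 40 hr compound exposure, 37 °C; CellTiter-Glo luminescence (cellular ATP) read-out after 20 min at RT. Decrease in ATP = cytotoxicity; AC50 from standard Hill fit.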

[9] = Cell Viability - HUV-EC-C (AID 542); details: HUV-EC-C endothelial cell viability, qHTS; series mostly up to 92.2 µM; further: on the % scale 0 is the no-effect control and ±100 the full control effect; nearly all actives have a fitted effect of over 35% in size
Procedure, shortened: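 Luminescent ATP read-out (CellTiter-Glo, 20 min room temperature) after 40 hr compound treatment of HUV-EC-C cells at 37 °C. Concentration-response data fitted with the standard Hill equation to give AC50; tamoxifen and doxorubicin served as positive controls.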

[10] = Cell Viability - H-4-II-E (AID 543); details: H-4-II-E rat hepatoma viability; series mostly up to 92.2 µM; further: on the % scale 0 is the no-effect control and ±100 the full control effect; nearly all actives have a fitted effect of over 35% in size
Procedure, shortened: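 qHTS, rat hepatoma H-4-II-E, 1500 cells/well; 40 hr compound exposure, 37 °C; CellTiter-Glo ATP luminescence after 20 min RT; AC50 by standard Hill fit.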

[11] = Cell Viability - SH-SY5Y (AID 544); details: SH-SY5Y neuroblastoma cell viability; viability change, negative = cytotoxic: at 92.2 µM (top of the series); further: nearly all actives have a fitted effect of over 55% in size
Procedure, shortened: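 SH-SY5Y, 1500 cells/well, 5 hr pre-incubation 37 °C; cpd 40 hr 37 °C; CellTiter-Glo 20 min RT; luminescence (ATP) read. qHTS concentration-response, Hill fit → AC50. Tamoxifen, doxorubicin as positive controls.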

[12] = Cell Viability - Renal Proximal Tubule (AID 545); details: renal proximal tubule cells viability, primary cells of rat origin; series mostly up to 91.7 µM; further: nearly all actives have a fitted effect of over 40% in size
Procedure, shortened: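 Luminescent ATP signal (CellTiter-Glo) served as the viability read-out after 40 hr compound exposure of freshly isolated rat proximal tubule cells at 37 °C. Concentration-dependent ATP loss was fitted with the Hill equation to give AC50.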

[13] = Cell Viability - Mesenchymal (AID 546); details: mesenchymal cells viability, qHTS; series mostly up to 91.7 µM;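 further: cells exposed to compound for 40 hours before reading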
Procedure, shortened: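 CellTiter-Glo luminescence (intracellular ATP, 20 min room temperature) after 40 hr compound exposure at 37 °C of 1000 glomerulus-derived human kidney mesenchymal cells/well; AC50 values obtained by fitting qHTS concentration-response data to the Hill equation.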

[14] = Cellular Toxicity (caspase-3) HepG2 (AID 654); details: HepG2 caspase-3 activation, luminescence; series mostly up to 92.2 µM;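 further: cells exposed to compound for 16 hours before reading; 0% = DMSO alone and 100% = caspase signal from 100 µM tamoxifen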
Procedure, shortened: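 Luminescent Caspase-Glo 3/7 readout after 16 hr compound exposure of human hepatocellular carcinoma HepG2 cells at 37 °C; qHTS concentration-response, normalized DMSO = 0%, 100 uM tamoxifen = 100%; AC50 by standard Hill equation.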

[15] = Cellular Toxicity (caspase-3) Jurkat (AID 655); details: Jurkat caspase-3 activation, luminescence; caspase-3 activation: at 92.2 µM (top of the series), DMSO = 0%, tamoxifen = 100%;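 further: cells exposed to compound for 16 h at 37 °C before reading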
Procedure, shortened: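 5000 Jurkat cells/well; compound 16 hr, 37 °C; Caspase-Glo 3/7 added, 20 min RT; luminescence read. Norm: DMSO = 0%, tamoxifen 100 uM = 100%. AC50, Hill model.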

[16] = Cellular Toxicity (caspase-3) HUV-EC-C (AID 656); details: HUV-EC-C cells, caspase-3 activation (apoptosis), vehicle = 0, 100 µM tamoxifen = 100%; series mostly up to 92.2 µM
Procedure, shortened: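 qHTS; HUV-EC-C, 1000 cells/well; 5 hr settle, 16 hr cmpd, 37°C; Caspase-Glo 3/7, 20 min RT; luminescence. Norm: DMSO = 0%, tamoxifen 100 uM = 100%. Hill-fit AC50.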

[17] = Cellular Toxicity (caspase-3) SHSY5Y (AID 657); details: SH-SY5Y caspase-3 activation, DMSO zero, 10 µM staurosporine = 100%; series mostly up to 91.7 µM;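 further: cells exposed to compound for 16 hours at 37 °C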
Procedure, shortened: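 qHTS, SH-SY5Y, 1500 cells/well, 5 h pre-incubation 37 °C; compound 16 h 37 °C; Caspase-Glo 3/7 1 h RT; luminescence. Norm.: DMSO = 0, 10 uM staurosporine = 100%. Hill fit → AC50.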

[18] = Cellular Toxicity (caspase-3) BJ (AID 658); details: BJ fibroblasts, luminescence, normalized: DMSO 0%, staurosporine 100%; series mostly up to 91.7 µM;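 further: cells exposed to compound for 16 hours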
Procedure, shortened: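 Caspase-Glo 3/7 luminescence, read 1 hr after reagent at room temperature, in normal BJ fibroblasts exposed 16 hours at 37 °C. AC50 values from Hill-equation concentration-response, scaled between DMSO basal and 10 uM staurosporine as 100%.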

[19] = Cellular Toxicity (caspase-3) MRC-5 (AID 659); details: MRC-5 cells, luminescence, normalized: DMSO 0%, 10 µM staurosporine 100%; series mostly up to 91.7 µM
Procedure, shortened: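 Luminescent Caspase-Glo 3/7 read-out (1 h, room temperature) after a 16 h, 37 °C compound exposure of MRC-5 lung fibroblasts at 1500 cells/well. Concentration-response AC50 from Hill equation; 0% DMSO, 100% 10 uM staurosporine.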

Clc1ccc(Cl)c(Cl)c1Cl
inactive: Potency [1] > 92 µM | Potency [2] > 92 µM | Potency [3] > 92 µM | Potency [4] > 92 µM | Potency [5] > 92 µM | outcome [6] | activity change, negative = cytotoxicity [7] -2.29% | Potency [8] | Potency [9] | Potency [10] | Potency [11] | Potency [12] | Potency [13] | Potency [14] | caspase-3 activation [15] -1.65% | outcome [16] | outcome [17] | outcome [18] | outcome [19]

OCCO
inactive: Potency [1] > 92 µM | Potency [2] > 92 µM | Potency [3] > 92 µM | Potency [4] > 92 µM | Potency [5] > 92 µM | outcome [6] | activity change, negative = cytotoxicity [7] -12.9% | Potency [8] | Potency [9] | Potency [10] | Potency [11] | Potency [13] | Potency [14] | caspase-3 activation [15] 1.1% | outcome [16] | outcome [17] | outcome [18] | outcome [19]

CCCOCC(C)OCC(C)O (stereo unspecified)
inactive: Potency [1] > 92 µM | Potency [2] > 92 µM | Potency [3] > 92 µM | Potency [4] > 92 µM | Potency [5] > 92 µM | outcome [6] | activity change, negative = cytotoxicity [7] -9.53% | Potency [8] | Potency [9] | Potency [10] | Potency [12] | Potency [13] | Potency [14] | caspase-3 activation [15] -2.41% | outcome [16] | outcome [17] | outcome [19]

O=C(O)CCSSCCC(=O)O
inactive: Potency [1] > 92 µM | Potency [2] > 92 µM | Potency [4] > 92 µM | Potency [5] > 92 µM | outcome [6] | activity change, negative = cytotoxicity [7] 1.39% | Potency [8] | Potency [9] | Potency [10] | Potency [11] | Potency [12] | Potency [13] | Potency [14] | caspase-3 activation [15] 0.0924% | outcome [16] | outcome [17] | outcome [19]

CCNc1ccccc1
inactive: Potency [1] > 92 µM | Potency [2] > 92 µM | Potency [3] > 92 µM | Potency [4] > 92 µM | Potency [5] > 92 µM | outcome [6] | activity change, negative = cytotoxicity [7] 2.42% | Potency [8] | Potency [9] | Potency [10] | Potency [12] | Potency [13] | Potency [14] | caspase-3 activation [15] 0.137% | outcome [16] | outcome [17] | outcome [18] | outcome [19]

Oc1c(Cl)ccc(Cl)c1Cl
inactive: Potency [1] > 92 µM | Potency [2] > 92 µM | Potency [3] > 92 µM | Potency [4] > 92 µM | Potency [5] > 92 µM | outcome [6] | activity change, negative = cytotoxicity [7] -9.1% | Potency [8] | Potency [9] | Potency [10] | Potency [11] | Potency [12] | Potency [13] | Potency [14] | caspase-3 activation [15] 0.893% | outcome [16] | outcome [17] | outcome [18] | outcome [19]

C=CCOC(=O)CCCCCCCC
inactive: Potency [1] > 92 µM | Potency [2] > 92 µM | Potency [3] > 92 µM | Potency [4] > 92 µM | Potency [5] > 92 µM | outcome [6] | activity change, negative = cytotoxicity [7] 9.38% | Potency [8] | Potency [9] | Potency [10] | Potency [12] | Potency [13] | Potency [14] | caspase-3 activation [15] -0.392% | outcome [16] | outcome [17] | outcome [18] | outcome [19]
